Bioassay records from PubChem.
A selection: hits, their analogues and other compounds. The true share with any hit is near 2.9%.
Beta2AR agonist: beta2AR agonists driving receptor internalization, primary screen, cell-based, FAP fluorogen, flow cytometry. Beta-2 adrenergic receptor (Homo sapiens), P07550. Am2.2-beta2AR cells. response, % (test concentration not listed). 340,000 compounds, 0.43% hits;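 active = response above a set limit, near 3 SD of response in nonfluorescent compounds, cut at about 42% in these data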
PP1 counter: PP1-alpha phosphatase inhibitors, primary screen, counter-screen for PP5 inhibitor project, biochemical, fluorescence, OMFP substrate, single point. purified PP1alpha. 320,000 compounds, 0.9% hits. AID 2235, 2010. inhibition, % at 6.7 µM;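 active = inhibition above the mean inhibition of all tested compounds plus 3 SD, computed separately for each screening campaign, cut at about 15% in these data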
Exocytosis inh: LAMP-1 surface exposure blockers, TALL-104 cells – cell-based, flow cytometry, MLPCN library, primary screen; AID 651702, 2012; 360,000 compounds, 0.66% hits; TALL-104 LAMP-1 surface exposure; cells stimulated with thapsigargin and PMA; inhibition, % at 10 µM;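 active = inhibition above about 55%, limit read from the data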
NadD block: inhibitors of S. aureus NadD, primary screen, biochemical, colorimetric, uHTS; Nicotinate-nucleotide adenylyltransferase NadD (Staphylococcus aureus N315); purified NadD enzyme, colorimetric absorbance read-out; inhibition, % at 20 µM; 360,000 compounds, 0.78% hits; in the data active = inhibition above about 26%
GRK2 inh: compounds blocking aptamer binding on GRK2 – biochemical, human GRK2, bead flow cytometry, HTS, primary screen; Beta-adrenergic receptor kinase 1 (Homo sapiens), P25098; FAM-aptamer displacement from GRK2; inhibition of aptamer binding, % at 10 µM; 330,000 compounds, 0.59% hits; AID 488847, 2010;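 active = inhibition of aptamer binding above 40%, roughly 3 SD of noise, on plates passing a quality check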;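 also: median bead fluorescence of bound FAM aptamer so fluorescent compounds give negative values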
Target sequence (P25098 whole entry, looked up): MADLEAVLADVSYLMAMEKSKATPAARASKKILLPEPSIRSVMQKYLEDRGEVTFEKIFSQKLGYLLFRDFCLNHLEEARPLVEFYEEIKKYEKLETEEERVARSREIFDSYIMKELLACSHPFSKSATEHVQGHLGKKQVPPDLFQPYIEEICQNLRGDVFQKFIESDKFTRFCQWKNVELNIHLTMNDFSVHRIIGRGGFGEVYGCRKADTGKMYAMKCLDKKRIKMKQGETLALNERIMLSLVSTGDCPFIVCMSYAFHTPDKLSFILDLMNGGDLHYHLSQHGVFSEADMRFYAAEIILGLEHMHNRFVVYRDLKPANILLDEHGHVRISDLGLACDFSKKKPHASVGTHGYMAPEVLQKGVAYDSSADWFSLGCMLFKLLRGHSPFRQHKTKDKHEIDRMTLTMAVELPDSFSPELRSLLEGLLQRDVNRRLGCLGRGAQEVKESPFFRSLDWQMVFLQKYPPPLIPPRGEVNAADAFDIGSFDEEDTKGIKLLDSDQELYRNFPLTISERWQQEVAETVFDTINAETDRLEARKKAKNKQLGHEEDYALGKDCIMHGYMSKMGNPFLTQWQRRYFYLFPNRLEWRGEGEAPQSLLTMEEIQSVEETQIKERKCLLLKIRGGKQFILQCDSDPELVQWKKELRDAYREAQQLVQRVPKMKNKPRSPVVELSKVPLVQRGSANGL
PP1 inh confirm: PP1 phosphatase inhibitors, confirmation, biochemical, fluorescence, OMFP substrate, triplicate. shares compounds with PP1 counter. 1,900 compounds, 52% hits. inhibition, % at 6.7 µM. purified PP1alpha. AID 2358, 2010;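 active = mean PP1 inhibition above a set limit taken from the earlier primary screen, cut at about 15% in these data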
PP5 inh counter: PP5 phosphatase inhibition by PP1 hits, confirmation, counter-screen for PP1 inhibitor project, biochemical, fluorescence, triplicate; 1,900 compounds, 4% hits; purified PP5c, OMFP fluorescence; inhibition, % at 6.7 µM; shares compounds with PP1 counter;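 active = mean PP5 inhibition over triplicate wells above about 9.5% taken from the earlier PP1 screen, limit read from the data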
GRK2 inh confirm: GRK2 aptamer-displacing inhibitors, retest, confirmation, biochemical, cherry pick 1, bead flow cytometry; shares compounds with GRK2 inh; bead-bound GRK2, FAM-aptamer displacement; aptamer displacement, % at 10 µM; 2,000 compounds, 4% hits;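 active = aptamer displacement above 40%, near three times the noise of non-fluorescent compounds, on plates passing quality checks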;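 also: negative values mostly reflect intrinsic compound fluorescence rather than true enhancement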
Aptamer quench SP: quenches fluorescent RNA aptamer, GRK2 hit artifact. shares compounds with GRK2 inh. Carboxyfluorescein RNA aptamer on beads, flow cytometry quenching; stronger effect = lower value. fluorescence response (% of DMSO), % at 10 µM. 2,000 tested, under 10 active. AID 504580;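 active = compounds that quench the bead-bound fluorescent RNA probe, cutting fluorescence to under half of the solvent control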;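 also: counterscreen run without GRK2 so only probe quenching by compound is measured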
Beta2AR ag CP1: beta2AR agonists via receptor internalization, confirmation, cell-based, FAP fluorogen, flow cytometry, single point, cherry pick 1. shares compounds with Beta2AR agonist. Am2.2-beta2AR cells, FAP surface receptor; stronger effect = lower value. percent response (surface receptor), % at 10 µM. 1,100 compounds, 25% hits. AID 540358, 2011;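 active = surface receptor percent response at or below 58%, roughly 3 SD from nonfluorescent compounds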
B2AR FAP counter: flagged in Am2.2 fluorescence counterscreen for beta-2AR agonists; calls only at 10 µM; 1,100 tested, under 10 active; shares compounds with Beta2AR agonist; Am2.2 cells, FAP fluorogen flow cytometry; stronger effect = lower value;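 active = percent response below a set limit in fluorescence channel 1 and below 50% in channel 8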
NadD conf: inhibitors of S. aureus NadD, confirmation, biochemical, colorimetric, single concentration. shares compounds with NadD block. purified S. aureus NadD, colorimetric enzyme assay. inhibition, % at 20 µM. 2,000 compounds, 13% hits. AID 624309, 2012; in the data active = inhibition mostly above about 42%, no sharp cut-off; inactive = mostly below about 42%
An asterisk follows results filed as active; i = inactive; nt = no result shown.

SMILES | Beta2AR agonist | PP1 counter | Exocytosis inh | NadD block | GRK2 inh | PP1 inh confirm | PP5 inh counter | others
COc1ccccc1C(=O)Nc1ccc2oc(-c3ccc(F)cc3)nc2c1 | 5 | 19* | 1 | -10 | 0 | 12 | -7 | Beta2AR ag CP1=65;B2AR FAP counter=i
CC1CCCCN1C(=O)COC(=O)c1ccc(=O)n(Cc2ccccc2)n1 (configuration not stated) | 6 | 1 | -1 | 4 | 0 | nt | nt
O=C(O)c1ccccc1Nc1cccc(OCc2ccc3ccccc3n2)c1 | -4 | 13 | -2 | 18 | 0 | nt | nt | GRK2 inh confirm=6;Aptamer quench SP=90
CC(C)c1nnc(NC(=O)C2CCCN(C(=O)Nc3ccc(F)cc3)C2)s1 (configuration not stated) | -2 | -1 | -6 | -2 | 0 | nt | nt | GRK2 inh confirm=2;Aptamer quench SP=98
COC(=O)c1ccccc1NC(=O)COc1ccc(S(=O)(=O)N2CCCC2)cc1C | 5 | -5 | -3 | -6 | 0 | nt | nt | Beta2AR ag CP1=99;B2AR FAP counter=i
O=C(NCc1ccccc1)c1ccc2nc(-c3ccco3)c(-c3ccco3)nc2c1 | 3 | 28* | -1 | 45* | 8 | 8 | 7 | NadD conf=7
Cc1cccc(C(=O)N=c2c(C#N)cc3c(=O)n4cccc(C)c4nc3n2Cc2ccco2)c1 | 10 | 25* | -2 | 42* | 13 | 7 | -1 | NadD conf=30
O=C(Nc1ccc2oc(-c3ccncc3)nc2c1)c1ccc2c(c1)OCO2 | 15 | 30* | -1 | 22 | 8 | 25* | 1 | Beta2AR ag CP1=101;B2AR FAP counter=i
CCCCCCCCCCOC(=O)Cn1c(COc2ccccc2OC)[n+](C)c2ccccc21 | 16 | 34* | 89* | 12 | 0 | 1 | 2 | Beta2AR ag CP1=107;B2AR FAP counter=i
CCn1nc(NS(=O)(=O)c2ccc(C)cc2)c2cc3ccccc3nc21 | 8 | -1 | 0 | -3 | 2 | nt | nt | Beta2AR ag CP1=120;B2AR FAP counter=i
Cc1nn(-c2ccc(Cl)cc2)c(Cl)c1/C=N/NC(=O)c1ccc(NS(=O)(=O)c2cccs2)cc1 | 13 | 19* | 0 | 41* | 0 | 15 | 1 | NadD conf=63*
COc1ccc(-n2nc3c(N4CCC(C(=O)NCc5ccco5)CC4)nnc(C)c3c2C)cc1 | 7 | 3 | -1 | 11 | 0 | nt | nt | Beta2AR ag CP1=98;B2AR FAP counter=i
COc1cccc(C2c3c(-c4cc(Cl)c(C)cc4O)n[nH]c3C(=O)N2Cc2cccnc2)c1 (configuration not stated) | -2 | 19* | 0 | 47* | 0 | 12 | -1 | NadD conf=43*
CCc1ccccc1N(C)S(=O)(=O)c1ccc2[nH]cc(C(=O)O)c(=O)c2c1 | 76* | 24* | -2 | 7 | 33 | 18* | -6 | Beta2AR ag CP1=84;B2AR FAP counter=i
Cc1sc2nc(CN3CCCC3)nc(N3CCN(S(=O)(=O)c4cccc(F)c4)CC3)c2c1C | 16 | 19* | -1 | 30* | 0 | 3 | -2 | NadD conf=-11
CCOC(=O)C1=NN(c2ccc(OC)cc2)C2C(=O)N(c3ccccc3OC)C(=O)C12 (configuration not stated) | -2 | -1 | -4 | 4 | 2 | nt | nt
COc1ccc(/C=C2\SC(=O)N(CCC(=O)Nc3ccc(S(=O)(=O)Nc4nccs4)cc3)C2=O)cc1 | 7 | 21* | -3 | 76* | 1 | 10 | 1 | NadD conf=60*
O=C(NN1C(=O)/C(=C/C=C/c2ccco2)SC1=S)c1ccccc1O | -3 | 33* | 3 | 40* | 39 | 14 | -3 | GRK2 inh confirm=3;Aptamer quench SP=98
O=C(NC1CCCCC1)c1cc(C2CC2)nn1-c1ccccc1 | -11 | 3 | -3 | 2 | 89* | nt | nt | GRK2 inh confirm=1;Aptamer quench SP=97
COc1cccc(CNC(=O)C2CCC(=O)N(C3CC3)C2)c1OC (configuration not stated) | -5 | nt | 4 | -2 | nt | nt | nt
CC(/C=C1\SC(=S)N(NS(=O)(=O)c2ccccc2)C1=O)=C\c1ccccc1 | 13 | 10 | 2 | 18 | 2 | nt | nt
Cn1c(Cc2cccs2)nnc1SCC(=O)Nc1ccc(C(N)=O)cc1 | -4 | -3 | -1 | -5 | 2 | nt | nt
N#Cc1cccnc1N1CCN(C(=O)c2cccc3c2C(=O)c2ccc(Cl)cc2S3(=O)=O)CC1 | 15 | 0 | 0 | 7 | 1 | nt | nt
COc1cc(C(=O)Oc2c(CN3CCOCC3)cc(Cl)c3cccnc23)cc(OC)c1OC | -14 | 7 | 7 | 0 | 0 | nt | nt | Beta2AR ag CP1=98;B2AR FAP counter=i
Cc1cccc(CN2CCC(Oc3ccc(C(=O)N4CCCCC4)cc3)CC2)c1 | 12 | -3 | -2 | -5 | 1 | nt | nt | Beta2AR ag CP1=86;B2AR FAP counter=i
SMILES | Beta2AR agonist | PP1 counter | Exocytosis inh | NadD block | GRK2 inh | PP1 inh confirm | PP5 inh counter | others
NC(=O)COC(=O)CCCSc1nc2ccccc2s1 | 10 | 0 | -1 | -5 | 51* | nt | nt | GRK2 inh confirm=1;Aptamer quench SP=97
O=C1NCN(c2ccccc2)C12CCN(CCCC(c1ccc(F)cc1)c1ccc(F)cc1)CC2 | 49* | 19* | 33 | 10 | 6 | -9 | 5 | Beta2AR ag CP1=82;B2AR FAP counter=i
COc1ccc(Cl)cc1C(=O)Nc1cccc(-c2ccc3nncn3n2)c1 | 77* | 51* | 2 | -5 | 60* | 45* | 0 | GRK2 inh confirm=17;Aptamer quench SP=96;Beta2AR ag CP1=88;B2AR FAP counter=i
CCS(=O)(=O)CCn1c([N+](=O)[O-])cnc1C | 2 | -3 | -6 | -2 | 2 | nt | nt | Beta2AR ag CP1=102;B2AR FAP counter=i
C=CCn1c(SCC(=O)Nc2ccc(N3CCOCC3)cc2)nc2ccccc2c1=O | 0 | 0 | 1 | -1 | 14 | nt | nt
COc1cc2c(cc1OC)C(c1c(Cl)cccc1Cl)=NCC2 | nt | nt | 0 | 4 | nt | nt | nt
